Values joined by “and” are separate entries in the source; they are usually repeats but may differ in a detail not shown here. Equal entries are not always repeated. In all, about 5,500 compounds went through this assay and about 2,000 (36%) were called active. Another 18% or so got no clear call; they are omitted. No stated cut-off is given here; in the data, active means normalized growth mostly below about 0.91 (no sharp cut-off); inconclusive means no clear call, values can overlap the other calls; inactive means mostly above about 0.92. Some of the results follow.
Experiment: chemical genetic growth profiling, strain panel (AID 1159580);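 further: tested at 20 µM; growth read once vehicle control cultures reached saturation at 30 °C; 1 = growth at the plate median or of vehicle wells; lower values mean less growth of the strain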
Conditions: S. cerevisiae deletion strains, growth OD

Measured: normalized growth

NC1(C(=O)O)CCCC1
inactive: locus YAL013W, strain DEP1, active compounds read low 1 | locus YAL021C, strain ccr4, active compounds read low 1.01 | locus YAL026C, strain drs2, active compounds read low 1.02 | locus YAL030W, strain snc1, active compounds read low 1.02 | locus YBL061C, strain skt5, active compounds read low 1.01 | locus YBR009C, strain hhf1, active compounds read low 1 | locus YBR021W, strain FUR4, active compounds read low 0.989 | locus YBR023C, strain chs3, active compounds read low 1.02 | locus YBR171W, strain sec66, active compounds read low 1.03 | locus YBR229C, strain ROT2, active compounds read low 1.01 | locus YBR231C, strain swc5, active compounds read low 1.02 | locus YBR279W, strain paf1, active compounds read low 1.01 | locus YCL011C, strain gbp2, active compounds read low 1.02 | locus YCL016C, strain dcc1, active compounds read low 1.01 | locus YCL029C, strain bik1, active compounds read low 1.02 | locus YCL061C, strain MRC1, active compounds read low 1.02 | locus YCL069W, strain vba3, active compounds read low 1.02 | locus YCR088W, strain abp1, active compounds read low 1.02 | locus YDL005C, strain med2, active compounds read low 1.01 | locus YDL035C, strain GPR1, active compounds read low 1.01 | locus YDL040C, strain nat1, active compounds read low 1.01 | locus YDL074C, strain BRE1, active compounds read low 1.02 | locus YDL101C, strain DUN1, active compounds read low 1 | locus YDL134C, strain PPH21, active compounds read low 0.998 | locus YDL185W, strain tfp1, active compounds read low 0.989 | locus YDL192W, strain arf1, active compounds read low 0.998 | locus YDR001C, strain nth1, active compounds read low 1.02 | locus YDR069C, strain doa4, active compounds read low 1.03 | locus YDR101C, strain arx1, active compounds read low 1.01 | locus YDR137W, strain rgp1, active compounds read low 1 | locus YDR150W, strain NUM1, active compounds read low 1.01 | locus YDR159W, strain sac3, active compounds read low 0.995 | locus YDR162C, strain NBP2, active compounds read low 1.01 | locus YDR195W, strain ref2 1.03 | locus YDR297W, strain sur2, active compounds read low 1.01 | locus YDR318W, strain mcm21, active compounds read low 0.996 | locus YDR334W, strain swr1, active compounds read low 1.01 | locus YDR335W, strain msn5, active compounds read low 1.01 | locus YDR388W, active compounds read low 0.998 | locus YDR392W, strain spt3, active compounds read low 1.01 | locus YDR502C, strain sam2, active compounds read low 0.99 | locus YEL003W, strain gim4, active compounds read low 1.02 | locus YEL037C, strain rad23, active compounds read low 1.02 | locus YEL061C, strain CIN8 (second series), active compounds read low 1.02 | locus YEL061C, strain CIN8, active compounds read low 1.01 | locus YER015W, strain faa2, active compounds read low 1.02 | locus YER016W, strain bim1, active compounds read low 1.01 | locus YER110C, active compounds read low 1 | locus YER111C, strain swi4, active compounds read low 1.03 | locus YER155C, strain BEM2 (second series), active compounds read low 1.07 | locus YER155C, strain BEM2, active compounds read low 0.997 | locus YER167W, strain BCK2, active compounds read low 1.01 | locus YFR010W, strain ubp6, active compounds read low 1.02 | locus YGL078C, strain dbp3, active compounds read low 0.989 | locus YGL086W, strain mad1, active compounds read low 0.994 | locus YGL167C, strain pmr1, active compounds read low 1.01 | locus YGL173C, strain kem1, active compounds read low 1.02 | locus YGL227W, strain vid30, active compounds read low 1.02 | locus YGL240W, strain doc1, active compounds read low 1.04 | locus YGL248W, strain PDE1, active compounds read low 1.01 | locus YGL253W, strain hxk2, active compounds read low 1.02 | locus YGR135W, strain pre9, active compounds read low 0.998 | locus YGR252W, strain gcn5, active compounds read low 0.935 | locus YHR013C, strain ard1, active compounds read low 1.07 | locus YHR027C, strain rpn1, active compounds read low 1.01 | locus YHR030C, strain SLT2, active compounds read low 1.01 | locus YHR079C, strain IRE1 (second series), active compounds read low 0.996 | locus YHR079C, strain IRE1, active compounds read low 1.04 | locus YHR094C, strain hxt1, active compounds read low 0.998 | locus YHR129C, strain ARP1, active compounds read low 1.01 | locus YHR142W, strain chs7, active compounds read low 1.03 | locus YHR200W, strain rpn10, active compounds read low 0.997 | locus YIL066C, strain RNR3, active compounds read low 1.02 | locus YIL073C, strain SPO22, active compounds read low 1.02 | locus YIL125W, strain kgd1, active compounds read low 1 | locus YIR030C, strain dcg1, active compounds read low 1.01 | locus YJL092W, strain hpr5, active compounds read low 1.03 | locus YJL095W, strain BCK1 (second series), active compounds read low 1.01 | locus YJL095W, strain BCK1, active compounds read low 1.01 and 1.02 | locus YJL115W, strain asf1, active compounds read low 1.03 | locus YJL129C, strain trk1, active compounds read low 1.06 | locus YJL134W, strain LCB3, active compounds read low 1.01 | locus YJL154C, strain vps35, active compounds read low 1.02 | locus YJL164C, strain tpk1, active compounds read low 1.02 | locus YJL166W, strain qcr8, active compounds read low 1.02 | locus YJL168C, strain set2, active compounds read low 0.994 | locus YJL187C, strain SWE1 (second series), active compounds read low 1.01 | locus YJR043C, strain POL32, active compounds read low 1 | locus YJR066W, strain TOR1, active compounds read low 0.975
